Data reported in PubChem BioAssay (Tox21).
Records with an inconclusive call do not appear. A call without a number means that no potency is given here. Unmarked numbers belong to inactive results. Active and inactive are the calls of the source. Calls come from the whole dose curve.

Assay: Nuclear factor erythroid 2-related factor 2/antioxidant responsive element (Nrf2/ARE) small molecule agonists: luciferase reporter gene qHTS assay in human keratinocytes (AID 1919969); note: nearly all actives have a fitted effect of over 35% in size
Potency is the fitted concentration of half-maximal effect.

SMILES: CCCCCCCCCCCCN1CCCC1=O
- Potency: inactive

SMILES: COc1ccc(OC(F)(F)F)cc1CN[C@H]1CCCN[C@H]1c1ccccc1
- Potency: inactive

SMILES: C=C[C@](C)(O)CC[C@@H]1[C@@]2(C)CCCC(C)(C)[C@@H]2CC[C@@]1(C)O
- Potency: inactive

SMILES: C=CC(=C)CCC=C(C)C
- Potency: 68.6 µM (active)

SMILES: Cc1cc([N+](=O)[O-])ccc1N
- Potency: inactive

SMILES: CN(C/C=C/c1ccccc1)Cc1cccc2ccccc12
- Potency: inactive

SMILES: O=C(/C=C/c1ccc([N+](=O)[O-])cc1)c1ccccc1
- Potency: 54.6 µM (active)

SMILES: CCC(C)c1cc(C(C)(C)C)c(O)c(C(C)(C)C)c1 (stereo not given)
- Potency: 16.9 µM (active)

SMILES: Nc1ccc(O)c(N)c1
- Potency: inactive

SMILES: CCCCC/C(=C\c1ccccc1)CO
- Potency: inactive

SMILES: COC(=O)NCCC[Si](OC)(OC)OC
- Potency: 54.5 µM (active)

SMILES: O=C(/C=C/c1ccc(O)c(O)c1)O[C@@H](C(=O)O)[C@@H](OC(=O)/C=C/c1ccc(O)c(O)c1)C(=O)O
- Potency: inactive

SMILES: O=C(Oc1ccccc1)c1ccc2ccccc2c1O
- Potency: 8.63 µM (active)

SMILES: C=CCN1C[C@H](C(=O)N(CCCN(C)C)C(=O)NCC)C[C@@H]2c3cccc4[nH]cc(c34)C[C@H]21
- Potency: inactive

SMILES: CC(=O)Oc1ccc([N+](=O)[O-])cc1CCl
- Potency: 27.3 µM (active)

SMILES: CN(C)c1ccc(SC#N)cc1
- Potency: 24.3 µM (active)

SMILES: CCCCCCCCCCCCCCCS(=O)(=O)Oc1ccccc1
- Potency: inactive

SMILES: Nc1cc(Cl)c([N+](=O)[O-])cc1O
- Potency: inactive

SMILES: CN1CCN(c2cc3c(nn2)Oc2ccccc2N3C)CC1
- activity, positive = activation: 17.2% [at 19 µM]

SMILES: CCCCC/C=C\C=C\C(=O)OCC
- Potency: 25.4 µM (active)

SMILES: CCCCOC(=O)c1ccccc1C(=O)OCC(CC)CCCC (stereo not given)
- Potency: 43.3 µM (active)

SMILES: Sc1nc2ccccc2s1
- Potency: 68.6 µM (active)

SMILES: CCOc1ccc(N=Nc2ccc(/C=C/c3ccc(N=Nc4ccc(OCC)cc4)cc3S(=O)(=O)O)c(S(=O)(=O)O)c2)cc1
- Potency: inactive

SMILES: Oc1ccc(CCNCCCCCCNCCc2ccccc2)cc1O
- Potency: inactive

SMILES: CC1=NN(c2cc(S(=O)(=O)O)ccc2Cl)C(=O)C1N=Nc1ccccc1 (stereo not given)
- Potency: inactive

SMILES: Cc1cc2nc3c(=O)[nH]c(=O)nc-3n(C[C@H](O)[C@H](O)[C@H](O)CO)c2cc1C
- Potency: inactive

SMILES: Cc1ccc(O)c(N)c1
- Potency: 24.4 µM (active)

SMILES: O=[N+]([O-])c1ccc(O)cc1
- Potency: inactive

SMILES: C=Cc1ccc(S(=O)(=O)O)cc1
- Potency: inactive

SMILES: Cc1cc(Nc2ccc(O)cc2)ccc1N
- Potency: 43.1 µM (active)

SMILES: COc1ccc(-c2ccc3cc(C(=O)O)ccc3c2)cc1C12CC3CC(CC(C3)C1)C2
- Potency: inactive

SMILES: Nc1ccc([N+](=O)[O-])c(N)c1
- Potency: inactive

SMILES: Cc1cccc(C)c1NC(=O)CN1CCN(CCCC(c2ccc(F)cc2)c2ccc(F)cc2)CC1
- Potency: inactive

SMILES: Oc1cc2c(cc1O)[C@H]1c3ccc(O)c(O)c3OC[C@@]1(O)C2
- Potency: inactive

SMILES: CC(CN)CC(C)(C)CCN (stereo not given)
- Potency: inactive
